{"source": "the supplement of paper PMC6555819"}
{"system": "VDR:RXRa (NR concentration 270 nM, RXRa partner concentration 90 nM)", "experiment": "PBM binding z-score (relative to random genomic background probes); higher = stronger binding; sequences stand for … in GC…GCGATTGACAGCGTAGAATGAAGG", "description": "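Protein-binding microarray (Agilent 4x180K custom design, double-stranded 60-nt probes: 5' GC cap, 34-nt variable region, 24-nt constant primer region; full probe sequence given). Purified or IVT nuclear receptor:RXRα heterodimers (3:1 NR:RXRα, mostly 270:90 nM) or homodimers were incubated for 1 h in PBS with 2% milk and no ligand, then detected with Alexa488 antibodies. Fluorescence from o1-orientation probes (~5 replicates averaged) was converted to z-scores against 500 random hg19 background probes. Variable regions are seed direct-repeat (DR0–DR5) sites, all their single-nucleotide variants and half-site ablations.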"}
{"sequence": "CGTCCAAGGTCAGAAAGGTCAGTGAATGCCGAGT", "PBM binding z-score": 6.33}
{"sequence": "TTACGAAGGTGAAGGTCGTTGATCCCTCTGTAGA", "PBM binding z-score": 1.39}
{"sequence": "CCGACTGGGGCAAAGGTTCCCATACTCAGTACGA", "PBM binding z-score": -0.179}
{"sequence": "CAAACTAGGTCACAGAGGTCAAAGTCCGTGCGTA", "PBM binding z-score": 8.16}
{"sequence": "TTACCTAGGTGAGCTGAGGTCGTTGATCCAACTC", "PBM binding z-score": 3.05}
{"sequence": "TCATATAGGTAAAGGTGGAAGTCGAACGATATGA", "PBM binding z-score": 0.368}
{"sequence": "ACTCGGAGGACAAAAGTCAGAGCTACGCCAGTGA", "PBM binding z-score": -0.553}
{"sequence": "ACCGACAGGTGAGTGAAGGTAACTCAGCTGGACG", "PBM binding z-score": -0.484}
{"sequence": "CGGCAAAGTTCAACTAAGGTAACGTAAAGCACGC", "PBM binding z-score": 4.67}
{"sequence": "CAAACTAGGTCAAGAGGTCATAGTCCGCTTCCCG", "PBM binding z-score": 5.59}
{"sequence": "CCTAGTTGGTCAGCAGGTCACACACCGGATATGA", "PBM binding z-score": 2.32}
{"sequence": "AGATCGAGGGCAATGAGTTGATAGCACGGGTGGC", "PBM binding z-score": 5.15}
{"sequence": "AGTCTAAGTTCATCTAGGTAACGTAAGATATGCT", "PBM binding z-score": 4.65}
{"sequence": "GGCACGAGGGCAAAGTTGATAGCATCTGTCGACG", "PBM binding z-score": 1.23}
{"sequence": "CCGACTGGGGCAAAAGTTACCATACTCAGTACGA", "PBM binding z-score": -0.267}
{"sequence": "TAGCCTAGGTCATGCGGGCCAGTAGAGTGTCGGC", "PBM binding z-score": 2.95}
{"sequence": "CGTGCTAGGTCATGGTCAGCTAATCTACAGTATG", "PBM binding z-score": 1.7}
{"sequence": "CACACAGGGTCAGCTAGGCCAGAGTAGGGACGGC", "PBM binding z-score": 3.8}
{"sequence": "CGAACTACGTCAAGGACAGTGAATCTCCGCACGC", "PBM binding z-score": -0.475}
{"sequence": "ACATGTAGGTTACATCCGGGTCATTCAGGCTATG", "PBM binding z-score": 4.11}
{"sequence": "CCTAGTTGGTCAGGAGGTCGCACACCGGATATGA", "PBM binding z-score": 1.41}
{"sequence": "CCTATTGGGCCACGAAAGGTCATTGATTCAGTGA", "PBM binding z-score": 4.16}
{"sequence": "TTACCAAGGTGAGCTGAGGTCGTTAATCCAACTC", "PBM binding z-score": 3.68}
{"sequence": "ATCGAAAGGTCGACAAGGTGAGTATACACCGTTT", "PBM binding z-score": 4.61}
{"sequence": "AGAAGGAGGTTACCAAAGATCAGGGAAACGCTTG", "PBM binding z-score": 0.838}
{"sequence": "AATACAGGGTCACTAGGCCAGCGTAGGTACGAAT", "PBM binding z-score": 4.16}
{"sequence": "ACAGACAGTTGATGAAGGTAACTCAGGCTATCAT", "PBM binding z-score": 0.101}
{"sequence": "CCTGCTAGGTCAATGGACAGCTAAAGCAGCTCGC", "PBM binding z-score": 0.586}
{"sequence": "CATTACGGGTCAAGGTTATAGCACGGGTGGTACG", "PBM binding z-score": 3.96}
{"sequence": "TTTAGTTGGTCACGGAGGTCACACACGACGGGTA", "PBM binding z-score": 6.05}
{"sequence": "CAAACTAGGTCAAGAGGTCGAAGTCCGCTTCCCG", "PBM binding z-score": 4.04}
{"sequence": "ATCTCTAGGTAACAAGTTCTGTGAAAGAGAGGAC", "PBM binding z-score": 0.359}
{"sequence": "CGTACTAGGTCAAGGACAGTGAATCTCCGCACGC", "PBM binding z-score": 1.33}
{"sequence": "GTACCAAGGTGAATAGGTAGTTGATGAGTAGGCG", "PBM binding z-score": -0.15}
{"sequence": "AGAACGAGGGAACGCTGAGTTGATAGCAGAGTAG", "PBM binding z-score": -0.0908}
{"sequence": "ACAGACAGGTGAGTGAAGGTAACTCAGCTGGACG", "PBM binding z-score": -0.401}
{"sequence": "CTCGAAAGGTCGTGCTCAGGTGGGTATACCAAAC", "PBM binding z-score": 3.24}
{"sequence": "GCTGCTAGGTCAACTGATAGTCAGCTAAAGCTCG", "PBM binding z-score": 0.945}
{"sequence": "TCTTGGAGATCAGCAGGTTAAGAAAGCTGGCCAA", "PBM binding z-score": 0.335}
{"sequence": "TAGCCTAGTTCATTGGGCCAGTATAGTACGCATC", "PBM binding z-score": 1.17}
